From PubChem BioAssay
PLK1 PBD inh = qHTS for Inhibitors of PLK1-PDB (polo-like kinase 1 - polo-box domain): Primary Screen; Plk1 PBD binding of FITC phosphopeptide, fluorescence polarization; AID 720504, 2013; actives 2.8% (n = 360,000); Potency, µM, actives largely listed as inhibitors; Serine/threonine-protein kinase PLK1 (Homo sapiens), P53350; also: series mostly up to about 57 µM; nearly all actives have a fitted effect of over 65% in size
Sfp PPTase inh = qHTS Assay for Inhibitors of Bacillus subtilis Sfp phosphopantetheinyl transferase (PPTase); 4'-phosphopantetheinyl transferase ffp (Bacillus subtilis), Q9F4F7; Biochemical Sfp PPTase activity, qHTS; Potency, µM, usual class: inhibitors; actives 3.5% (n = 310,000); AID 1490, 2009;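 also: the enzyme is Sfp with the accession as filed and its product quenches rhodamine fluorescence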
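With Hepes-Na pH 7.6 buffer containing 10 mM MgCl2, Sfp (15 nM) modified BHQ-2-YbbR (12.5 uM) using rhodamine-CoA (5 uM). Two reads 30 minutes apart at 525/598 nm yielded each well's rate.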
BAZ2B inh = qHTS Assay for Inhibitors of BAZ2B; AlphaScreen BAZ2B-H3K14Ac peptide displacement; Potency, µM (top dose mostly 114 µM), usual class: inhibitors; actives 4.4% (n = 360,000); also: nearly all actives have a fitted effect of over 60% in size
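BAZ2B 50 nM plus b-H3(5-23)K14Ac 50 nM, PBS pH 7.4/0.01% Tween-20, 30 min RT; compound added (max 110 uM), 30 min RT; streptavidin donor/Ni-chelate acceptor beads 10 ug/mL final, 20 min dark; AlphaScreen read.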
G9a block = qHTS Assay for Inhibitors of Histone Lysine Methyltransferase G9a. actives 8.8% (n = 350,000). Potency, µM (titrated, usually from 102 µM), actives largely listed as inhibitors. G9a H3K9 monomethylation, AlphaScreen, 2 h. Histone-lysine N-methyltransferase EHMT2 (Homo sapiens), Q96KQ7. AID 504332, 2011; also: nearly all actives have a fitted effect of over 75% in size
Target sequence (Q96KQ7 913-1193 limits assumed): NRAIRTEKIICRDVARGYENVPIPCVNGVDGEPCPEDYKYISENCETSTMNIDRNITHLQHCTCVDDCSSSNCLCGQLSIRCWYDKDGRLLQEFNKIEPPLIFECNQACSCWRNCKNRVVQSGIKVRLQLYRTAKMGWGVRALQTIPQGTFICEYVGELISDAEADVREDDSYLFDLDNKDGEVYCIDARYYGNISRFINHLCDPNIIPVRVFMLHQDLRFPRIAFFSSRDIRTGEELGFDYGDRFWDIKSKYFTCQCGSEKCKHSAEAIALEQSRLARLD
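G9a (20 nM) was preincubated 15 min with compound, then reacted 2 h at room temperature with 500 nM biotin-H3K9 peptide and 20 µM SAM. Monomethyl-H3K9 detected by AlphaScreen using anti-H3K9me1 antibody.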
JMJD2A Tudor = qHTS Assay for Inhibitors of JMJD2A-Tudor Domain. Lysine-specific demethylase 4A (Homo sapiens), O75164. AlphaScreen JMJD2A-Tudor / H3K4me3 peptide binding. Potency, µM (doses to about 114 µM), actives largely listed as inhibitors. actives 4.4% (n = 390,000); also: nearly all actives have a fitted effect of over 50% in size
HP1b binding inh = HTS for Inhibitors of HP1-beta Chromodomain Interactions with Methylated Histone Tails; Chromobox protein homolog 1 (Homo sapiens), P83916; AID 540317, 2011; Potency, µM (titrated, usually from 114 µM), hits mostly inhibitors; AlphaScreen HP1-beta / biotin-H3K9me3 peptide binding; actives 0.56% (n = 390,000); also: nearly all actives have a fitted effect of over 70% in size
Target sequence (P83916 whole entry, looked up): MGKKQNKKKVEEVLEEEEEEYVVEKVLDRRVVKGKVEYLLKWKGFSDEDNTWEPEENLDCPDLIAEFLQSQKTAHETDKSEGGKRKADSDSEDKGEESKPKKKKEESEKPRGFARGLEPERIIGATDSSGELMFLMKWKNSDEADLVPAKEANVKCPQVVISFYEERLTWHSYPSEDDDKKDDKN
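Compound inhibition of the preformed complex between 50 nM HP1-beta and 50 nM biotinylated H3K9me3 peptide was read by AlphaScreen. Buffer was PBS pH 7.4 with 0.01% Tween-20. Incubations ran 30 min at room temperature, with 10 ug/mL donor/acceptor beads.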
Numbers stand for hits; n = inactive; u = inconclusive; x = not tested or not shown; ! = not confirmed by another sample; [ ] = dose if it differs, or a comment. In the library only some 12% were active in any assay of this set; here they are far more common. Calls follow the shape of the dose curve; as a rule, active = well fitted curve in the direction sought with a large enough effect; inconclusive = small, poorly fitted or top-dose-only effect, or another doubt; inactive = no such curve, though single readings can be large; an effect the other way counts as inactive or inconclusive.

SMILES	PLK1 PBD inh	Sfp PPTase inh	BAZ2B inh	G9a block	JMJD2A Tudor	HP1b binding inh
Nc1nc(=S)c2[nH]c(=S)[nH]c2[nH]1	u	x	x	x	3.16µM	n
CC1(C)C(=O)C(c2ccccc2)=C2CN3C(=O)N(CCc4ccccc4)C(=O)C3(Cc3ccc(C(F)(F)F)cc3)C=C21 (stereo not drawn)	x	n	x	x	x	x
CCN1CCN(C2=NC(=O)/C(=C/c3ccc(C)o3)S2)CC1	n	16µM	u	32µM	n	n
COc1ccc(O[C@H]2C=C[C@@H](c3ccccc3)O[C@@H]2CO/N=C(\C)CCN2CCc3nc(-c4ccccc4)c(-c4ccccc4)cc3C2)cc1	x	n	n	31.6µM	x	x
CC(C)ON([C@@H](C(=O)NO)C(C)C)S(=O)(=O)c1ccc(-c2ccccc2)cc1	x	x	x	n	x	x
COc1ccc2nc(NC(=O)c3ccc(-c4cccc([N+](=O)[O-])c4)o3)sc2c1	x	n	79µM	u	x	x
CCCC1CC(C)(C(=O)CSc2n[nH]c(-c3ccccc3)n2)OC1=O (stereo not drawn)	n	79µM	u	32µM	35µM	n
N#C/C(=C\c1ccc(-c2ccccc2C(=O)O)o1)c1nc2ccccc2[nH]1	u	n	79µM	40µM	20µM	n
Cc1ccc(NC(=S)c2nc3ccccc3[nH]2)cc1	n	n	10µM	n[0.501 µM]	u	u
CN(C)c1ccc(NC(=O)CN2C(=O)c3ccccc3Sc3ccc(C(=O)N4CCCC4)cc32)cc1	x	x	u	4.5µM	u	n
Cc1ccc(NC(=O)CN(C)CC(=O)Nc2ccccc2Oc2ccccc2)cc1	n	u	25.1µM	35.5µM	3.55µM	17.8µM
Cc1cc(NS(=O)(=O)c2c(C)c(C)cc(C)c2C)no1	n	n	n	n	n	n
Cc1ccc(C(=S)NCS(=O)(=O)c2ccc(C)cc2)cc1	u	u	u	39.8µM	u	n
Cc1ccc(C2/C(=C(\O)c3ccc4c(c3)OCCO4)C(=O)C(=O)N2CC2CCCO2)cc1 (stereo not drawn)	n	n	n	50µM	u	n
O=C(CCNc1ccc(Cc2ccncc2)cc1)c1ccc([N+](=O)[O-])cc1	u	n	u	n	22.4µM	u
O=C(NCCc1ccccc1)c1ccc2nc(N3CCOCC3)sc2c1	n	n	n	x	n	n
Cc1cccc(CNC(=O)c2ccc3oc(=O)n(Cc4ccccc4)c3c2)c1	x	x	n	n[12.7 µM]	n	n
Cc1ccc(C)c(-n2c(-c3csc(C)c3)n[nH]c2=S)c1	n	n	n	0.28µM	22µM	n
Clc1ccc(C2=CC(c3ccco3)n3ncnc3N2)cc1 (stereo not drawn)	u	u	u	8.9µM	u	n
O=c1c2ccccc2nc(COc2ccccc2)n1/N=C/c1ccco1	n	n	n	n	n	n
CCOC(=O)c1c(C)[nH]c(C)c1C(=O)COC(=O)C1CCCN1S(=O)(=O)c1ccccc1F (stereo not drawn)	n	n	u	50.1µM	n	n
COC(=O)c1ccccc1NC(=O)N1CCN(c2ccc(OC)cc2)CC1	n	n	u	40µM	u	u
COc1cccc(C2/C(=C(\O)c3ccc4c(c3)OCCO4)C(=O)C(=O)N2CC2CCCO2)c1 (stereo not drawn)	n	n	n	u	22µM	n
CC(C)[C@H](NC(=O)[C@H](Cc1ccccc1)n1c(=O)[nH]c2ccccc2c1=O)C(=O)N[C@@H](Cc1ccccc1)C(=O)O	n	n	n	x	n	n
COC(=O)c1ccc(CNC(=O)C2CCC(=O)N(CCCc3ccccc3)C2)cc1 (stereo not drawn)	3.4µM	n	n	n[0.501 µM]	u	n
SMILES	PLK1 PBD inh	Sfp PPTase inh	BAZ2B inh	G9a block	JMJD2A Tudor	HP1b binding inh
CCCN1CCC(=O)N(CCSc2ccc(Br)cc2)CC1	x	n	x	x	n	n
CC(=O)OC/C=C(\C)CCC=C(C)C	n	x	n	n[12.7 µM]	n	n
O=Cc1ccc(O)cc1O	n	n	n	n[12.7 µM]	n	n
CN1CCc2c(c3ccccc3n2C)C1	n	n	n	n[12.7 µM]	n	n
COc1c(C=O)c(O)cc2c1C(=O)c1ccccc1C2=O	x	u	x	5.01µM	x	x
COc1cc(C(C(=O)NC2CCCC2)N(Cc2ccco2)C(=O)c2snc(C(N)=O)c2N)cc(OC)c1OC (stereo not drawn)	n	n	n	n	n	n
Cc1c(C(=O)N2CCN(c3ccc(F)cc3)CC2)sc2nc3n(c(=O)c12)CCC3	21µM	n	n	n	u	n
CN1CCC(=O)N([C@H](CO)c2ccccc2)CC1	n	n	n	45µM	n	n
CCCCC(=O)Nc1nnnn1CCC	n	n	n	n	n	n
Cc1ccc2ncc(C(=O)NCCc3ccc(S(N)(=O)=O)cc3)c(=O)n2c1	x	x	n	n	n	n
CC1(C)CC(N=c2cc(-c3ccccc3)oc3ccc(Cl)cc23)CC(C)(C)N1	n	n	u	71µM	n	n
CCC(=O)Nc1cc(OC)c(NC(=S)Nc2ccccc2CC)cc1OC	n	x	x	x	x	x
C#CCOCCOCCOCCNc1nc(N2CCN(C(=O)CCCCCCCCCCNC(=O)Cn3cc(CCCCCN)nn3)CC2)nc(N2CCN(C(=O)CCCCCCCCCCNC(=O)[C@@H](CCSC)n3cc(CCO)nn3)CC2)n1	n	x	u	n[2.33 µM]	79µM	u
O=C(c1cccc(F)c1)N1CCC2(CC1)CN(c1ccccn1)C2	x	n	x	n[12.7 µM]	x	x
Cc1cccc(S(=O)(=O)NC(=O)C2(C)CCN2C(=O)Cc2cc(F)ccc2F)c1 (stereo not drawn)	n	x	x	x	x	x
CC(C)(C)C(=O)Cn1c(=O)n(-c2ccc(Cl)c(Cl)c2)c(=O)c2c3c(sc21)CCCC3	x	x	n	n	n	n
COc1ccc(C(C)(O)c2nc(-c3ccoc3)cs2)cc1 (stereo not drawn)	n	x	x	x	x	x
Cc1cc(O)c(N=Nc2ccc(C(=O)O)cc2)cc1C	n	x	x	x	u	n
Cc1ccc(-c2cc(C(=O)Nc3ccc(S(=O)(=O)Nc4nccs4)cc3)c3ccccc3n2)c(C)c1	5.3µM	20µM	u	28µM	u	u
CC1(C)CC(=O)C(C(C#Cc2ccccc2)C2=C(O)CC(C)(C)CC2=O)=C(O)C1	4.23µM	u	u	12.6µM	n	n
CN(C)c1ccc(CC(=O)c2nc3ccccc3s2)cc1	u	u	40µM	u	18µM	u
COC(=O)[C@@]12C[C@@H](CC(=O)N3CCSCC3)C(=O)N(Cc3ccc4c(c3)OCO4)C1=CCC(C)(C)C2	n	x	x	x	x	x
Cc1ccc2c(c1)C1CN(C)CCC1N2Sc1ccccc1[N+](=O)[O-] (stereo not drawn)	n	n	15.8µM	u	31.6µM	u
